Screens deposited in PubChem BioAssay by National Center for Advancing Translational Sciences (NCATS).
This is a sample that favours compounds with a hit; in the whole collection about 1.5% have one here.
TrxR1 substrate – is turned over as a substrate by rat TrxR1. actives 0.01% (n = 390,000). Potency, µM (highest dose often 114 µM). purified TrxR1 substrate turnover, NADPH consumption readout; further: nearly all actives have a fitted effect of over 50% in size
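Rat TrxR1, dispensed at 90 nM, was prereduced with 400 uM NADPH (final) for 5 min at ~22 deg C, then incubated with compound 15 min before 400 uM selenite. A first-read NADPH fluorescence drop versus no-compound background flagged substrates.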
rTrxR1 inhibitor – blocks rat thioredoxin reductase 1. O89049. recombinant rTrxR1, NADPH fluorescence consumption, selenite substrate. Potency, µM (top dose mostly 114 µM), usual class: inhibitors. actives 1% (n = 390,000). AID 588453; further: nearly all actives have a fitted effect of over 65% in size
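Rat TrxR1 (90 nM in the dispensed reagent) was pre-reduced with 400 uM NADPH for 5 min at room temperature, then incubated with compound for 15 min. After 400 uM selenite was added, NADPH fluorescence (Ex 340/Em 450 nm) was followed for 8 min.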
PI4K2A inh – blocks human PI4K2A kinase activity; Q9BTU6; purified PI4K2A, ADP-Glo luminescence, 1 h; hits give low values; activity change, negative = inhibition, % at 76.9 µM; actives 0.13% (n = 420,000); in the data active means activity change below about -50%; inconclusive means mostly about -30% to -49%
Target sequence (Q9BTU6 whole entry, looked up): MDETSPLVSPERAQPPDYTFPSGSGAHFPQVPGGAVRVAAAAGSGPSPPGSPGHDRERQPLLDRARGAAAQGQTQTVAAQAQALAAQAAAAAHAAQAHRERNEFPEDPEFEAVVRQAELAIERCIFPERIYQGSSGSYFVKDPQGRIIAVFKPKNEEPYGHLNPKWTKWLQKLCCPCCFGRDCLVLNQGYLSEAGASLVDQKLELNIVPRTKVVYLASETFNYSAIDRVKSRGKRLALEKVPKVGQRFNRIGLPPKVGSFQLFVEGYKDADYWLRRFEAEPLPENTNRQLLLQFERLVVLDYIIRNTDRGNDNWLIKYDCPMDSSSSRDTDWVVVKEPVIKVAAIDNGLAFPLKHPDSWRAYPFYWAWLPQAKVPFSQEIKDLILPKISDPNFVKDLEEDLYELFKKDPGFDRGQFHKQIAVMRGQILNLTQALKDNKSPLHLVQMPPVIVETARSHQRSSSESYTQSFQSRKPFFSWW
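ADP-Glo luminescence measured ADP generated by PI4K2A enzyme (4 ug/mL before mixing) with 1.2 mM PI substrate (pre-mix) and 300 microM ATP (pre-mix). Tris pH7.5 buffer with MgCl2, Triton X-100; 1 h reaction at ambient temperature.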
Giardia kill – Giardia lamblia killing; Giardia lamblia trophozoite viability; activity change, % at 7.66 µM, hits read low; actives 0.15% (n = 340,000); AID 540267; in the data active means activity change below about -80%; inconclusive means between about -30% and that limit;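 further: parasites exposed to compound for two days anaerobically before the ATP read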
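Giardia lamblia trophozoites (100 cells/well) were incubated with compounds for 48 h at 37 deg C under anaerobic conditions. Viability was read as ATP content by one-step luminescence after 15-30 min at room temperature.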
GALK inh – blocks human galactokinase activity | Purified GALK, Kinase-Glo residual ATP luminescence | P51570 | Potency, µM (series often up to 57.5 µM), actives largely listed as inhibitors | actives 0.007% (n = 270,000)
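Human GALK (5 nM) with 35 uM ATP and 100 uM galactose in 20 mM HEPES pH 8.0, 5 mM MgCl2, 60 mM NaCl, 1 mM DTT, 0.01% BSA. After 1 h at room temperature, leftover ATP was read by Kinase-Glo Plus luminescence.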
FBPA coupling cs – inhibits coupling enzyme system, counter-screen for aldolase hits | coupling enzyme system counterscreen, AmpLite Red fluorescence | activity change, negative = inhibition, % at 58.2 µM, hits read low | actives 0.67% (n = 290,000) | AID 2472; in the data active means activity change below about -30%
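Fluorescence at 525 nm excitation and 598 nm emission measured inhibition of the coupled detection system without aldolase. Compounds (at 57.5 uM final) were preincubated 10 min at room temperature with coupling enzyme reagent before a 20 min substrate/AmpLite Red step.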
Numbers stand for hits; n = inactive; u = inconclusive; x = no result shown; ! = not confirmed by another sample; [ ] = another dose, or the depositor's remark. Unless noted, the call rests on the fitted dose curve; in most records, active means well fitted curve in the direction sought with a large enough effect; inconclusive means small, poorly fitted or top-dose-only effect, or another doubt; inactive means no such curve, though single readings can be large; an effect the other way counts as inactive or inconclusive.

SMILES	TrxR1 substrate	rTrxR1 inhibitor	PI4K2A inh	Giardia kill	GALK inh	FBPA coupling cs
C/C=C/C=C\C(=O)Nc1cccc(C2=NOC3(C2)C[C@@H](C(N)=O)N(C(=O)c2cc([N+](=O)[O-])cc([N+](=O)[O-])c2C)C3)c1 (some centres undefined)	n	16µM	n	n	n	n
Oc1ccc2oc3c(c2c1C=NCc1ccncc1)CCCC3	n	n	n	n	n	-36
Cc1cc([N+](=O)[O-])ccc1NC(=O)c1ccco1	n	n	n	n	n	n
COCCN1CCn2c(nc3cc(NC(=O)c4cccs4)ccc32)C1	n	45µM	n	n	n	n
Cc1ccccc1C1C(C#N)=C(N)N(N(C)C)C2=C1C(=O)CC(C)(C)C2 (centres undefined)	n	n	n	n	n	n
CCOC(=O)CCCCC(=O)c1[nH]c(=O)[nH]c1CSc1nc(C)cc(=O)[nH]1	n	3.2µM	n	n	n	n
COc1ccccc1NC(CC(=O)c1ccccc1)C(=O)OCC(=O)c1ccc(Br)cc1 (centres undefined)	n	71µM	n	n	x	n
CCOC(=O)N1CCN(c2cc(=O)n(-c3ccc(C)cc3)c(=O)[nH]2)CC1	n	u	n	n	n	n
COc1ccccc1N1C(=O)Cc2ccccc2C1=O	n	n	n	n	n	n
CCOC(=O)c1cnc2c(Cl)cc(Cl)cc2c1NCCCN1CCOCC1	n	15.8µM	n	n	n	n
COc1cccc(C(=O)N2CCN(Cc3ccccn3)CC2)c1OC	n	n	n	n	n	-55
COc1cc(/C=C/[N+](=O)[O-])ccc1OCc1cccc(C(=O)O)c1	n	32µM	-51	n	n	n
CC(C)(C)[C@H]1CCC(=O)N(CCSc2ccc(Br)cc2)CC1	n	n	x	x	x	x
Cc1ccccc1N=Nc1ccc(O)c2ncccc12	n	n	n	n	n	n
O=C(COC(=O)c1ccco1)Nc1nnc(-c2ccccc2)o1	n	n	n	n	x	x
O=C(/C=C/c1ccco1)Nc1cccc(C(=O)Nc2ccccc2C(=O)O)c1	n	11µM	n	n	n	n
O=C(COC(=O)c1ccc([N+](=O)[O-])o1)NC1CCCCC1	n	16µM	n	n	x	x
Cc1ccc(S(=O)(=O)N(CC(=O)NCc2ccco2)C2CCCCC2)cc1	n	n	n	n	n	n
N#Cc1c2c(c(Cl)n3c1nc1ccccc13)CCCC2	n	3.5µM	x	x	x	x
N#Cc1ccc(-c2ccc(C3Nc4ccccc4C(=O)N3O)o2)cc1 (centres undefined)	n	7.1µM	n	n	x	x
Cc1cc(NC(=O)c2ccc([N+](=O)[O-])o2)ccc1NC(=O)c1ccco1	n	u	n	-94	n	n
O=C(O)c1cccc(NC2=C(n3nnc4ccccc43)C(=O)c3ccccc3C2=O)c1	n	n	n	n	x	-32
Clc1cccc(C2Nc3cccc4cccc(c34)N2)c1	n	25.1µM	n	n	n	n
CCOc1ccc(NC(=O)N2CCN(S(=O)(=O)c3ccc4c(ccn4C)c3)CC2)cc1	n	n	n	x	x	x
CCc1nc2ccc(C(=O)NCCc3ccc(OC)c(OC)c3)cc2nc1CC	n	n	n	n	n	n
SMILES	TrxR1 substrate	rTrxR1 inhibitor	PI4K2A inh	Giardia kill	GALK inh	FBPA coupling cs
O=C(C1CCCN1S(=O)(=O)c1ccc(Br)s1)N1CCN(c2ccccc2)CC1 (centres undefined)	x	x	n	x	x	x
Cc1cccc(N(Cc2ccccc2)C(=O)CCl)c1	n	8.9µM	n	n	n	n
COc1ccc(C(=O)CCN2CCc3cc(OC)c(OC)cc3C2)cc1	n	0.89µM	n	n	n	n
CCCCCC(=O)Nc1cccc(C2=NOC3(C2)C[C@@H](C(N)=O)N(C(=O)c2cc([N+](=O)[O-])cc([N+](=O)[O-])c2C)C3)c1 (some centres undefined)	n	n	n	n	n	n
Cc1cc(O)c(C(c2ccccc2Cl)N2CCN(c3ccccc3)CC2)c(=O)n1Cc1ccco1 (centres undefined)	n	u	n	x	x	x
Cc1ccc(N(C(=O)CNC(=O)c2ccco2)C(C(=O)NC2CCCCC2)c2cccnc2)cc1C (centres undefined)	n	n	n	n	n	n
CCC(C)NC(=O)c1ccc2nc(Cc3ccccc3)oc2c1 (centres undefined)	n	n	n	x	x	x
Cc1nc2c(-c3ccc(F)cc3)c(C)nn2c(C)c1CCC(=O)NC(C)CCc1ccco1 (centres undefined)	n	79µM	n	u	n	n
COc1ccc(/C=N/Nc2cc(N3CCCC3)nc(N3CCCC3)n2)cc1	n	n	n	n	n	-40
CC(C)C[C@H](NC(=O)[C@H](Cc1ccccc1)NC(=O)CNC(=O)[C@H](CCC(=O)O)NC(=O)[C@H](CCCNC(=N)N)NC(=O)[C@H](C)NC(=O)[C@H](C)NC(=O)[C@@H](N)CC(=O)O)C(=O)N[C@@H](CC(=O)O)C(=O)N[C@H](C(=O)N[C@@H](CC(C)C)C(=O)N[C@H](C(=O)N[C@H](C(=O)N[C@@H](CC(C)C)C(=O)N[C@@H](Cc1cnc[nH]1)C(=O)N[C@@H](CCCNC(=N)N)C(=O)N[C@@H](C)C(=O)NCC(=O)N[C@@H](C)C(=O)N[C@@H](CCCNC(=N)N)C(=O)O)C(C)C)C(C)C)[C@@H](C)O	x	x	x	x	x	n
Cc1ccc(N2C(=O)C3C4C=CC(CNC(=S)Nc5ccc(F)cc5)(O4)C3C2=O)cc1 (centres undefined)	n	16µM	n	n	n	n
O=C(CCl)N(Cc1ccccc1)c1ccccc1	n	u	n	n	n	n
Cc1ccc2c(c1)C(=C(C#N)C#N)C(=O)N2CCN1CCOCC1	n	u	n	n	n	-36
Brc1cccc[n+]1Cc1ccccc1C[n+]1ccccc1Br	n	n	x	x	x	x
CCCCOc1ccc(C(=O)CCN2CCOCC2)cc1	n	3.5µM	n	n	n	n
O=Nc1ccc(O)c2ncccc12	n	n	n	n	n	-35!
CC12C=C(/C=C/CCc3ccco3)C(C)(C1)[C@H](CCc1ccco1)CC2=O (some centres undefined)	x	x	x	x	x	n
Cc1ccc(-n2ncc3c(NNC(=O)c4ccco4)ncnc32)c(C)c1	n	n	n	n	n	n
O=C(NCCc1ccccc1)[C@@H]1CC=C[C@@H]2CCN(C3CC3)C(=O)[C@@H]21	n	n	x	x	x	x
O=C(Nc1nccs1)[C@@H]1CC=C[C@@H]2CCN(C3CC3)C(=O)[C@@H]21	n	n	x	x	x	x
Cc1cccc(CS(=O)(=O)c2ncc(Cl)c(C(=O)NCc3ccc4c(c3)OCO4)n2)c1	n	n	n	u	n	n
CCCCNC(=O)c1sc2ncnc(N3CCc4ccccc4C3)c2c1C	n	2.8µM	n	n	n	n
Nn1c(SCc2ccc(Br)cc2)nnc1-c1n[nH]c2c1CCC2	x	x	n	x	x	x
CCN1C(=O)/C(=C/c2cccs2)N(C)C1=S	n	n	n	n	n	n
COc1cc(OC)c(/C=C/c2ccc3ccccc3[n+]2[O-])c(OC)c1	n	n	x	x	x	x
SMILES	TrxR1 substrate	rTrxR1 inhibitor	PI4K2A inh	Giardia kill	GALK inh	FBPA coupling cs
O=C(c1ccc2nc(-c3ccco3)c(-c3ccco3)nc2c1)N1CCN(c2ccccc2)CC1	n	u	n	n	n	-40
NCC(=O)N[C@@H](CCCN=C(N)N)C(=O)NCC(=O)N[C@@H](CCC(=O)O)C(=O)N[C@@H](CO)C(=O)O	x	x	x	x	x	n
O=[N+]([O-])c1cc(C=NN2CCN(Cc3ccccc3Cl)CC2)ccc1Cl	x	x	n	x	x	x
COc1ccccc1N1CCN(C(=O)c2cc(-c3ccccc3)on2)CC1	n	n	n	n	n	n
COc1ccccc1NC(CC(=O)c1ccccc1)C(=O)OCC(=O)c1ccc(C)c(C)c1 (centres undefined)	n	45µM	n	n	n	n
O=C1C=CC(=O)c2c(O)c(Cl)c(Cl)c(O)c21	x	x	x	x	x	-90
O=C1CC(N2CCN(C3CC(=O)N(CCc4ccccc4)C3=O)CC2)C(=O)N1CCc1ccccc1 (centres undefined)	n	n	n	n	n	n
